Several values for one entry are separate records, joined by “and”; a condition that tells them apart may be missing. Identical values can stand only once. Results filed as inconclusive are left out. Where a call stands in place of a potency, no number is given. A number with no mark means an inactive call. Activity calls are given as the source filed them. Calls follow the shape of the dose curve; as a rule, active = well fitted inhibition curve with a large enough effect in the repeat runs; inconclusive = weak or mixed curves, or effect the other way; inactive = no such curve, though single readings can be large or run the other way.
Target: Nuclear receptor ROR-gamma (Homo sapiens) (UniProt P51449)
Assay: qHTS assay to identify small molecule antagonists of the retinoid-related orphan receptor gamma (ROR-gamma) signaling pathway (AID 1159521; also: nearly all actives have a fitted effect of over 50% in size; as to activity change, negative = inhibition: top concentration of the series differs between compounds)
Details: Tet-on RORgamma CHO cells, RORE-luciferase, 16 h; series mostly up to 92.4 µM; activity change, negative = inhibition: at the top concentration
Description: U.S. Tox21 Program National Center for Advancing Translational Sciences [NCATS] NIH Chemical Genomics Center [NCGC] U.S. Environmental Protection Agency [EPA] National Institutes of Environmental Health Sciences [NIEHS] National Toxicology Program [NTP] U.S. Food and Drug Administration [FDA] Tox21 Assay Overview: Nuclear steroid hormone receptors are involved in many biological processes including inflammatory responses, cell proliferation, and apoptosis. Environmental factors or compounds disrupting these nuclear receptor pathways and gene expression may promote susceptibility to immunotoxicants and autoimmune diseases. One important group of these expression factors are the retinoid-related orphan receptors. To assess compounds that may interfere with the retinoid-related orphan receptor gamma (ROR-gamma) transcription factor, a cell-based luciferase assay was used. The CHO cell-based assay utilizes a TET-inducible ROR expression factor and ROR response element-LUC reporter gene. Reporter gene activity was induced using Doxycycline Hyclate and measured after 16 hr incubation. Tet-on ROR gamma CHO cells were used to screen against the Tox21 10K compound library for ROR gamma antagonists by quantification of decreased reporter gene activity in terms of decreased luminescence.
Tox21 Assay Protocol Summary: Tet-on ROR gamma CHO cells were dispensed at 1,000 cells in 4 uL of culture medium per well into white wall/solid bottom 1536-well plates using a Multidrop Combi (Thermo Scientific, Waltham, MA) dispenser. Following incubation at 37 C and 5% CO2 for 4 hr, 23 nL of compounds dissolved in DMSO, positive controls or DMSO only were transferred by a Pintool station (Kalypsys, San Diego, CA) and after 2 hr incubation at 37 C, one ul of 1 uM (final concentration) of Doxycycline Hyclate was added to all the wells by using a Flying Reagent Dispenser (FRD) (Aurora Discovery, San Diego, CA). After 16 hr incubation at 37 C and 5% CO2, 5 uL of ONE-Glo reagent (Promega Corporation, Madison, WI) was added to each assay plate using FRD. After 30 min incubation at room temperature, luminescence was quantified on a ViewLux plate reader (Perkin Elmer, Waltham, MA).
Potency is read from the fitted curve at half-maximal effect.

Row | Structure (SMILES) | Potency | activity change, negative = inhibition
1 | CC(O)COCC(C)O (stereo not given) | inactive | 
2 | c1ccc(OCCOc2ccccc2)cc1 | inactive | 
3 | CCCCCCCCCCCCCCCO | inactive | 
4 | COS(C)(=O)=O | inactive | 
5 | CCCCCCCCCCCCS | inactive | 
6 | NNc1nncc2ccccc12 | inactive | 
7 | Cc1cccnc1 |  | 2.12%
8 | C=CCOC(=O)c1ccccc1C(=O)OCC=C | inactive | 
9 | CC(C)(N)CO | inactive | 
10 | CC1CCC(C(C)C)C(O)C1 (stereo not given) | inactive | 
11 | CCCCCCCCCC | inactive | 
12 | CCCCC(CC)CO (stereo not given) | inactive | 
13 | Fc1ccc(Br)cc1 |  | -12.3%
14 | C=C(C)C(=O)OCCOCCOCCOC(=O)C(=C)C | inactive | 
15 | O=C(OCCOCCOC(=O)c1ccccc1)c1ccccc1 | inactive | 
16 | CCCCCCCCCCCCc1ccccc1 | inactive | 
17 | CCCCCCCCCCCCOCCO | inactive | 
18 | O=C(O)CCCC[C@@H]1SC[C@@H]2NC(=O)N[C@@H]21 | inactive | 
19 | CCCCC(CC)COC(=O)CCCCC(=O)OCC(CC)CCCC (stereo not given) | inactive | 
20 | CC[C@H](C)C(=O)O[C@H]1C[C@@H](C)C=C2C=C[C@H](C)[C@H](CC[C@@H]3C[C@@H](O)CC(=O)O3)[C@H]21 | 982 nM (active) and 1.21 µM (active) | 

Row | Structure (SMILES) | Potency | activity change, negative = inhibition
21 | O=C(O)c1cc(=O)c2c(OCC(O)COc3cccc4oc(C(=O)O)cc(=O)c34)cccc2o1 | inactive | 
22 | OCc1cccnc1 |  | 13.8% [at 42.5 µM]
23 | C[C@H]1C[C@@H]2[C@H]([C@@H](O)C[C@@]3(C)[C@H]2CC[C@]3(O)C(=O)CO)[C@@]2(C)C=CC(=O)C=C12 | inactive | 
24 | CC1=C(C)S(=O)(=O)CCS1(=O)=O | 54.5 µM (active) | 
25 | CCN(CC)c1ccc(C(=O)c2ccccc2C(=O)O)c(O)c1 | inactive | 
26 | c1c[nH]cn1 | inactive | 
27 | CCC(O)OCCCOC (stereo not given) | inactive | 
28 | FC(F)(F)c1ccc(Cl)c(Cl)c1 | inactive | 
29 | CC(C)c1ccc(S(=O)(=O)O)cc1 | inactive | 
30 | C#C[C@]1(O)CC[C@H]2[C@@H]3CCC4=CC(=O)CC[C@@H]4[C@H]3CC[C@@]21C | 30.6 µM (active) | 
31 | O=C(O)c1ccc(C(=O)O)cc1 | inactive | 
32 | Nc1cc([N+](=O)[O-])ccc1O |  | -20%
33 | CC(C)(C)[C@@H](O)[C@@H](Cc1ccc(Cl)cc1)n1cncn1 |  | -24.3%
34 | COCCCOc1ccnc(CS(=O)c2nc3ccccc3[nH]2)c1C (stereo not given) | inactive | 
35 | O=c1[nH]nnc2ccccc12 | inactive | 
36 | c1ccc2c(c1)ccc1ccccc12 | inactive | 
37 | CC1=CC(=O)NS(=O)(=O)O1 | inactive | 
38 | CCCCCCCC(=O)OC | inactive | 
39 | O=C(Oc1ccccc1)c1ccccc1 | inactive | 
40 | CCCC(C)=O | inactive | 
